Assay outcomes as filed in PubChem BioAssay.
Sampled rows, rich in hits. Any-hit rate of the full collection: about 1.8%.
HTT aggregate = mutant huntingtin aggregation inhibition. PC12 HttQ103-GFP aggregates, Acumen cytometry, 40 h. hit rate 1.1% among 220,000. AID 1688. Potency, µM (titrated, usually from 46.1 µM), without a hit: at the top dose activity change, negative = inhibition, usual class: inhibitors; also: % is scaled to controls: 0 for no effect and ±100 for the full control effect; nearly all actives have a fitted effect of over 60% in size
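Ecdysone-promoter PC12 model expressing HTT exon 1 Q103 fused to GFP, induced by tebufenozide at 100 nM final. Compounds titrated; aggregates sized 1–25 µm scored on a 488 nm laser cytometer.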
JMJD2E inh = inhibitors of human JMJD2E histone demethylase; B2RXH2; JMJD2E catalytic domain, FDH-coupled NADH fluorescence (FDH is formaldehyde dehydrogenase); Potency, µM (highest dose often 57.1 µM), for the others: at the top dose activity change, negative = inhibition, hits mostly inhibitors; hit rate 1.6% among 230,000; AID 2147; active = well fitted inhibition curve with a large enough effect, not every such curve was filed as active; inconclusive = small, poorly fitted or top-dose-only effect, or another doubt; inactive = no such curve, though single readings can be large or run the other way;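 also: 0% = wells with enzyme and -100% = buffer wells without enzyme; nearly all actives have a fitted effect of over 50% in size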
Target sequence (B2RXH2 1-337 limits assumed): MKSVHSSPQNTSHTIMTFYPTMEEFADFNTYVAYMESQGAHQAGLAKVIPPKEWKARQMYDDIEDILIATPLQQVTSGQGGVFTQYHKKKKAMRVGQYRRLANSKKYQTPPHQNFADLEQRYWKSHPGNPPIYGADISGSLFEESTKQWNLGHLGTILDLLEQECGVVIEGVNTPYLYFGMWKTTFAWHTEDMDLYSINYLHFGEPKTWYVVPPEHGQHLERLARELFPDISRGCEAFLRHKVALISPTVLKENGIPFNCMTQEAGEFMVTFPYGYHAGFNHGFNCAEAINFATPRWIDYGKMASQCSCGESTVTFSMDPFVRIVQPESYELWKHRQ
HTT cytoprotect = protects HTT-Q103 PC12 cells, measured by ATP. hit rate 0.14% among 230,000. PC12 HTT-Q103 induced, cytoprotection, ATP luminescence, 40 h. Potency, µM (top dose mostly 56.4 µM), for inactives: cytoprotection (ATP increase), most hits filed as activators; also: % of control where 0% means no effect; nearly all actives have a fitted effect of over 45% in size
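Stable PC12 Q103-GFP cells in serum-supplemented, phenol red-free DMEM; induction by tebufenozide at 100 nM final; compound dose series; cell viability quantified luminescently from ATP.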
L3MBTL1 inh = inhibitors of human L3MBTL1; hit rate 0.66% among 230,000; AlphaScreen L3MBTL1–H3K9me1 peptide binding; Potency, µM (titrated, usually from 57.1 µM), without a hit: at the top dose activity, negative = inhibition, usual class: inhibitors; AID 485360; Q9Y468; also: % is scaled to controls: 0 for no effect and ±100 for the full control effect; nearly all actives have a fitted effect of over 60% in size
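AlphaScreen assay: L3MBTL1 (50 nM final) was preincubated 30 min at room temperature with biotinylated H3(1-15)K9me1 peptide (75 nM final), then 30 min with library compounds; streptavidin donor and nickel chelate acceptor beads (10 ug/mL final) added, 30 min dark.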
* = called active by the depositor; ? = inconclusive; / = no result shown; ! = not active in a repeat; [ ] = another dose, or the depositor's remark. Unless noted, calls follow the shape of the dose curve; as a rule, active = well fitted curve in the direction sought with a large enough effect; inconclusive = small, poorly fitted or top-dose-only effect, or another doubt; inactive = no such curve, though single readings can be large; an effect the other way counts as inactive or inconclusive. Potency is read from the fitted curve at half-maximal effect.

SMILES	HTT aggregate	JMJD2E inh	HTT cytoprotect	L3MBTL1 inh
CC(C)(C)CC(C)(C)c1ccc(OCCOCC[N+](C)(C)Cc2ccccc2)cc1	28µM*	0%	-227%	10%
COC(=O)C/C=C/[C@@H](C)[C@H](NC(=O)OCC(Cl)(Cl)Cl)c1cccc(OC)c1	/	0%	?	/
C[C@@H]1O[C@@H](O[C@@H]2C(=O)c3c(O)cc(O)cc3O[C@H]2c2ccc(O)c(O)c2)[C@H](O)[C@H](O)[C@H]1O	/	/	/	-5%
COc1ncc2nc(C)c(=O)n(Cc3cccs3)c2n1	/	/	-1%	/
CC[C@]1(O)CC2CN(CCc3c([nH]c4ccccc34)[C@@](C(=O)OC)(c3cc4c(cc3OC)N(C)[C@H]3[C@@](O)(C(=O)OC)[C@H](OC(C)=O)[C@]5(CC)C=CCN6CC[C@]43[C@@H]65)C2)C1 (stereo partly drawn)	-43%	/	-88%	/
Cc1ccc(NC(=S)NNC(=O)c2c(Cl)c(C)nn2C)cc1	?	1%	22%[10 µM]	11%
CCCCC(=NCCc1c(C)[nH]c2ccc(OC)cc12)C1=C(O)CC(c2ccccc2)CC1=O (stereo not drawn)	-28%	25µM*	-74%	-11%
CCNc1ncc2nc(C)c(=O)n(Cc3cccc(OC)c3)c2n1	/	/	-37%	/
CCOc1ccc(CC2NCCc3cc(OCC)c(OCC)cc32)cc1OCC (stereo not drawn)	?	35µM*	5%[10 µM]	-9%
O=C(/C=C/c1ccc(O)cc1)c1ccc(NC2=C(N3CCCCC3)C(=O)c3ccccc3C2=O)cc1	-29%	18µM*	-59%	?
Cc1ccc(C)c(NC(=S)Nc2cccc3cnccc23)c1	13%	28µM*	?	-1%[11.4 µM]
CCOc1ccc(NC(=O)c2cccc(-n3cccc3)c2)cc1S(=O)(=O)N1CCOCC1	/	/	/	5.6µM*
Cc1ccc(NC2=C/C(=N/S(=O)(=O)c3cccs3)c3ccccc3C2=O)cc1C	?	8%	/	-11%
COc1ccc(C(=O)C[n+]2cc(-c3ccc(OC)cc3)n3c2CCCC3)cc1	10µM*	10%	3%[10 µM]	1%
CN(C)c1ccc(NS(=O)(=O)c2cc(Cl)ccc2Cl)cc1	?	-7%	0.79µM*	-18%
Cc1[nH]c2ccccc2c1-c1csc(N)n1	/	/	/	-11%
O=C(CSc1nc(-c2ccccc2)nc2ccc(F)cc12)Nc1cccc(C(=O)O)c1	-1%[9.22 µM]	-6%	11%[10 µM]	/
CCC12C=C(/C=C/c3ccccc3)C(CC)(C1)C(c1ccccc1)CC2=O (stereo not drawn)	/	/	-32%[10 µM]	/
N#Cc1c2ccc(O)cc2n2ccccc12	10µM*	?	-24%	36%
O=C1CN(/N=C\c2ccc([N+](=O)[O-])o2)C(=O)N1	/	-28%[25.5 µM]	-6%[40.3 µM]	/
CCCCCCCCCCCCC/C=C\[C@H](O)[C@H](N)CO	/	/	-16%[1.9 µM]	/
O=C(CCN1CCOCC1)N/N=C/c1cc(Br)cc(Br)c1O	-12%[9.22 µM]	28µM*	1%[10 µM]	-15%
COCCn1c(=O)c(-c2cccc(C#N)c2)nc2cnc(N3CCNCC3)nc21	/	/	6%	/
CCCCC/C=C\C/C=C\CCCCCCCC(=O)NC(C)C(=O)O (stereo not drawn)	/	3%	-26%	/
CN(C)CC[C@@](O)(c1ccccc1)c1ccccc1Cl	3%	/	-2%	/
SMILES	HTT aggregate	JMJD2E inh	HTT cytoprotect	L3MBTL1 inh
C[C@H]1CC[C@H]2C(=O)N3[C@H](c4ccc(Br)cc4)[C@@H](C)CC[C@H]3C(=O)N2[C@@H]1c1ccc(Br)cc1	/	/	-206%[10 µM]	/
CCCCCCC1=Cc2cc(OC)c(OC)cc2C(CC(=O)/C=C/OC)O1 (stereo not drawn)	/	/	5%[10 µM]	/
COc1ccc(/C=C2\SC(=S)N(C(Cc3ccccc3)C(=O)O)C2=O)cc1 (stereo not drawn)	8%	-2%	-27%	?
Cc1ccc(C(C2=C(O)CC(C)(C)CC2=O)C2C(=O)CC(C)(C)CC2=O)s1 (stereo not drawn)	18%	-14%	-19%	2%
O=C(CSc1nc2ncccc2[nH]1)c1cccc([N+](=O)[O-])c1	30%	-8%	-70%[10 µM]	-5%
O=C(NC(NC(=S)Nc1ccccc1)C(Cl)(Cl)Cl)c1cccc(Cl)c1 (stereo not drawn)	11µM*	1%	-71%	-1%
c1ccc(Nc2ncnc3sc4c(c23)CCC4)cc1	-16%	-9%	-29%	-4%
Fc1ccccc1-c1nc(-c2ccccc2)oc1NC1CCCCC1	/	-2%	25%	/
Cc1ccc(C2(c3ccc(C)cc3)CC2C(=O)Nc2ccc([N+](=O)[O-])cc2O)cc1 (stereo not drawn)	7.1µM*	-11%	-68%	-24%
CC(C(=O)N1CCN(C2c3ccccc3-c3ccccc32)CC1)N1C(=O)c2ccccc2C1=O (stereo not drawn)	5%	4%	6%[10 µM]	-10%
CC(O)CN(C)CC/C=C1/c2ccccc2CSc2ccccc21 (stereo not drawn)	8.9µM*	?	6%[10 µM]	-2%
Cc1ccc(CNC(=O)CN2c3cccc4cccc(c34)S2(=O)=O)cc1	/	/	/	-4%
COC(=O)c1oc2ccc(OC)cc2c1N	2.8µM*	?	-94%[10 µM]	5%
O=c1cc(C(Cl)(Cl)Cl)oc2c1ccc1ccccc12	7.1µM*	4%	-76%	-1%
NC(=O)CS(=O)(=O)c1nc2ccccc2n1Cc1ccccc1F	16%	5%	25µM*	-4%
COC(=O)[C@@]1(Cc2ccc(F)cc2)[C@@H]2C(=CC(=O)[C@H]2CC(=O)C(=O)N(C)C)CN1C(=O)c1ccccc1	/	-1%	4µM*	/
CCCC(=O)C1=C(O)C(C(=O)OC)C(C)(C)CC1=Nc1ccccc1 (stereo not drawn)	-12%	1%	-2%	/
COc1ccc(Oc2ncc3nc(-c4cccs4)c(=O)n(CCC#N)c3n2)cc1	/	/	18%	/
Cc1ccc(-c2cc(C(=O)NN3CCOCC3)c3cc(Br)ccc3n2)o1	17%	?	-2%[10 µM]	-5%
CCC(Oc1ccccc1)C(=O)Nc1nnc(C)s1 (stereo not drawn)	-4%	-2%	-21%	1%
CC(C)C(c1nnnn1C1CCCC1)N(C)C1CCCCC1 (stereo not drawn)	-8%	-2%	31%	/
O=C(Nc1nccs1)c1cc2c(s1)CCCCC2	13µM*	?	-69%[10 µM]	/
CCCc1nc2ccccc2c(=O)n1/N=C/c1ccccc1O	10µM*	32µM*	-14%[0.074 µM]	-5%
CN(Cc1c(F)cccc1Cl)c1ccc(S(=O)(=O)N2CCOCC2)cn1	3.5µM*	?	-42%	-3%
COc1cccc([C@@H]2Oc3ccc(Br)cc3C(=O)[C@H]2OC(=O)NCCOc2ccccc2)c1	/	?	3%	/
Cc1[nH]c2ccccc2c1CN1CCN(c2ccccn2)CC1	-25%[9.22 µM]	-1%	-29%[10 µM]	-14%
